Measured values reported in the supplement of paper PMC6555819.

Each sequence was assayed on VDR:RXRa (NR concentration 270 nM, RXRa partner concentration 90 nM) (assay: PBM binding z-score (relative to random genomic background probes); higher = stronger binding; sequences stand for … in GC…GCGATTGACAGCGTAGAATGAAGG).
Description: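 Protein-binding microarray (Agilent 4x180K custom design, double-stranded 60-nt probes: 5' GC cap, 34-nt variable region, 24-nt constant primer region; full probe sequence given). Purified or IVT nuclear receptor:RXRα heterodimers (3:1 NR:RXRα, mostly 270:90 nM) or homodimers were incubated for 1 h in PBS with 2% milk and no ligand, then detected with Alexa488 antibodies. Fluorescence from o1-orientation probes (~5 replicates averaged) was converted to z-scores against 500 random hg19 background probes. Variable regions are seed direct-repeat (DR0–DR5) sites, all their single-nucleotide variants and half-site ablations.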

| Sequence | PBM binding z-score |
| --- | --- |
| CCTAGTAGGCCAGGGTCACTCAAGCATTTCGCTT | 2.7 |
| TCATTTAGGTAAATGCTAGGTGAAAGTCCGATCT | 0.573 |
| CCTAGCAGGCCAGGGTCTCTCAAGCATTTCGCTT | -0.712 |
| TCGAGTAGGCTAGGGGCATTCAGAATGGCGTCGA | -0.094 |
| CGTCCAAGGTCATAGGAGGTCAGTGAGGACAGAT | 7.07 |
| AGTCAAAGTTCAAGACGAGGTAACGTAAAGCACG | 4.07 |
| TCTAGTTGGTCACGGAGGTCACAGACGACGGGTA | 5.81 |
| TATCCAGGGTCAAAGGCCAGAGTACGAATGTCGA | 4.95 |
| TGTCAAAATTCAAAGGTAACGTAAGTATCCACAC | 0.436 |
| ATCTCTAGGTAAAAGTTCAGTCAATCCCGAGGAT | 1.45 |
| ATATGTAGGGTATCGGGTCATTCAGTTTGCGCAT | 5.05 |
| ATCTCTAGGTAACCAAGTTCAGTCAATGCCGAAC | 4.36 |
| CCTACTGGGCCGAAAAGGTCATTGATGCCGATAA | 4.48 |
| CCTGCTAGGTCATGGTCAGTTAATCTACAGTATG | 2.28 |
| AGAATGAGGTGATTAAGATCAGGGAATTGCGGTC | 0.0675 |
| CGAACTAGGTGAGAACAGGACAGTGAAGGATGAT | -0.123 |
| AGTCAAAGTTCATCTAAGTAACGTAAGATATGCT | 4.76 |
| GCTGTTAGGTCAGGTTGGTCAGCTAACGGGTACG | 0.95 |
| TTACCAAGATGAAGGTCGTTGATCCCTCTGTAGA | 0.991 |
| GCTGATAGGTCAGGTTGGTCAGCTAACGGGTACG | 1.58 |

| Sequence | PBM binding z-score |
| --- | --- |
| ATCTCTAGGTAACAAGTTAAGTGAAAGAGAGGAC | 0.232 |
| CGAAGTAGGTCATCCAGGACAGTGAATACATTGA | 5.12 |
| GGAACGAGGGCCTTCGAGTTGATAGCATGGCGAT | -0.0234 |
| GCTGCTAGGTCAGATTGGTCAGCTAACGGGTACG | 0.624 |
| TCAGACAGGTGAAGGTACCTCAGGTACGCAGTCG | 0.202 |
| ATCTCTAGGTAAGGCTCAGTTCAGTGAAGAACGC | 0.553 |
| CCTACTGGGCCATCAGATCATTGATATCAACGTT | -0.181 |
| CTAGAAAGGTCGTGCTCAGGTGAGTATACCAAAC | 3.1 |
| TCGTGTAGATCAGCAGGTTAAGAAAGCTGGCCAA | 0.0438 |
| CGAACTAGGTCGGAACAGGACAGTGAAGGATGAT | -0.292 |
| GCTCGGAGGACAAAGTCAGAGCTTTGTCCGTAGA | -0.556 |
| CCTACTGGGCCACGGAAGGTCATTGATTCAGTGA | 2.83 |
| GCTGCTGGGTCAGGTTGGTCAGCTAACGGGTACG | 0.554 |
| TCTCGTAGATCAAGCAGGTTAAGAAAGCCTGAGT | -0.00505 |
| TCTGCTAGGTCAGTTTGTCAGCTAACGAGCTGCC | 0.205 |
| ATCGAAAGGTGGAAGGTGAGTATACCCACCCGAA | 0.0525 |
| TGAATGAGGTTATGAGATCAGGGAACGTTGCAAA | 0.987 |
| AGAATGATGTTATACGTAGATCAGGGAAGAAAGT | -0.209 |
| CAAACTAGGTCACGAAAGGTCAAGGTCGAATGAC | 6.61 |
| ATCGAAAGGTCGAGGTGAGTTTAGAGAAAGGGAA | 4.92 |
